# OTUD3 inh – human OTUD3 deubiquitinase inhibition | Q5T2D3 | purified OTUD3, Ub-rhodamine fluorescence, 2 h | inhibition, % at 25 µM | 0.7% of 47,000 active | AID 1645858
# USP28 inh – inhibitors of human USP28 deubiquitinase. inhibition, % at 25 µM. 3% of 47,000 active. purified USP28, Ub-rhodamine cleavage fluorescence, 30 min. Q96RU2. AID 1645857
# USP17 block – inhibitors of human USP17 deubiquitinase | A8MUK1 | purified USP17, Ub-rhodamine cleavage fluorescence, 3 h | inhibition, % at 50 µM | 6.5% of 47,000 active
# Target sequence (A8MUK1 whole entry, looked up): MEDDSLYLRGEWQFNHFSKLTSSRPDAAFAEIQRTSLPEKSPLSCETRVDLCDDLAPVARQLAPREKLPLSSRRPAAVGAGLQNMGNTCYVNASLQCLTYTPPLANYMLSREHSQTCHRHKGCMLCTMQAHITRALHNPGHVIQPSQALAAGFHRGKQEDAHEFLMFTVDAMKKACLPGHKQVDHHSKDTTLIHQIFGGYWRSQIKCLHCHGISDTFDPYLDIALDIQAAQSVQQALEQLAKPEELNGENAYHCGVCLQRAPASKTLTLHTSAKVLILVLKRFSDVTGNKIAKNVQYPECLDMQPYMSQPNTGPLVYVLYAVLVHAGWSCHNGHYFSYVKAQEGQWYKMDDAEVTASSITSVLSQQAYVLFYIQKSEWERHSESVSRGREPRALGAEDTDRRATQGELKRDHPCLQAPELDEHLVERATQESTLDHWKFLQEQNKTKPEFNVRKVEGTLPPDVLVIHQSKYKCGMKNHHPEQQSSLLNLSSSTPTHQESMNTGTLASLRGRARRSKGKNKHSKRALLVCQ
# USP30 block – human USP30 deubiquitinase inhibition; Q70CQ3; purified USP30, Ub-rhodamine cleavage fluorescence; inhibition, % at 25 µM; 5.3% of 47,000 active
# * hit, by the source's call; i = inactive; x = no result given. Sampled rows, rich in hits. Any-hit rate of the full collection: about 12%. No stated cut-off is given here; in the data, active means inhibition above about 30%; inactive means the rest.
SMILES,OTUD3 inh,USP28 inh,USP17 block,USP30 block
O=C(Nc1cc(S(=O)(=O)Nc2ccc(Cl)cc2)ccc1O)c1cc2c(s1)CCC2,7.8,5.1,13.5,20.3
Cc1cc(NS(=O)(=O)c2ccc(NC(=O)COc3ccc(Cl)cc3)cc2)no1,-2.6,4.7,3.2,10.0
CC(C)c1ccc(C(C)NC(=O)c2cccc(N(C)C)c2)cc1 (centres undefined),-2.4,-5.5,38.8*,-5.5
COc1ccc(NS(=O)(=O)c2cc(NC(=O)CCC(=O)c3ccc(F)cc3)ccc2C)cc1,-5.3,2.3,-7.9,36.0*
O=C1CC(c2nc3ccccc3n2CCOc2ccc(Cl)cc2)CN1c1ccccc1 (centres undefined),14.7,24.8,66.3*,72.4*
O=C(CCc1ccc(S(=O)(=O)N2CCOCC2)cc1)OCC(=O)c1ccc(-c2ccccc2)cc1,11.0,14.6,25.1,31.1*
O=c1c2ccccc2c(-c2nc(-c3ccncc3)no2)cn1-c1ccccc1,-1.3,5.4,72.5*,6.6
O=C(Cn1cc(-c2ccccc2)oc1=O)N1CCN(c2ccc(F)cc2)CC1,1.8,-5.9,1.4,-14.9
Cc1c(O)ccc(-c2csc(N)n2)c1O,8.7,3.7,-9.8,-27.6
Cc1nc(-c2cnccn2)n(CC(=O)Nc2cccc(C#N)c2)c(=O)c1C,-3.4,0.0,-1.0,2.7
Cc1cc(Nc2nncs2)nc(C2CCCN(c3cnccn3)C2)n1 (centres undefined),8.0,2.6,16.9,-13.6
COc1cccc(NC(=O)c2ccc(SCCN3CCOCC3)nc2)c1,-5.7,40.3*,-0.3,-5.5
Cc1ccc(S(=O)(=O)N2CC[C@@H]3CN(C(=O)c4ccccc4)[C@@H]3C2)cc1,21.4,12.1,10.6,35.1*
COc1ccc(-c2noc(CN(C)Cc3ccc(C(C)C)cc3)n2)cc1,-2.3,-3.2,0.0,-3.4
CN(C)c1cnc(-n2cc(NC(=O)c3ccc(F)cc3)cn2)nc1,-18.7,-23.3,4.4,-129.1
Cc1ccc(NC(=O)Nc2ccc(C)n(CC(=O)Nc3cccc(C)c3)c2=O)cc1,-0.3,18.9,0.0,26.9
COc1ccc(-n2nnc(C(=O)Nc3cccc(F)c3)c2C)cc1,13.0,17.8,48.1*,27.0
O=C(Cc1cc(-c2ccccc2)on1)NCc1ccc(Cl)cc1,8.2,0.6,4.5,15.9
CCC1[C@@H](C)C(Nc2ccccc2)c2ccccc2N1C(C)=O (some centres undefined),13.2,13.6,8.5,21.6
Cc1ccc(-n2nnc(C(=O)Nc3ccccc3F)c2C)cc1C,4.4,x,56.1*,x
Cc1ccccc1CN1CCCC12CCCN(C(=O)CCc1cccnc1)C2 (centres undefined),-8.3,-20.9,-34.2,-53.0
O=C(c1cnn2ccccc12)N1CCN(S(=O)(=O)/C=C/c2ccccc2)CC1,10.5,11.2,11.4,32.9*
O=C(Nc1ccccc1)c1cn2c3c(cccc3c1=O)CC2,2.2,2.9,68.6*,0.6
Cc1cccc(NC(=O)C(Sc2ccc(NC(=O)c3ccccc3C(=O)O)cc2)c2ccccc2)c1 (centres undefined),-36.8,-15.4,-23.1,-38.2
CC(=O)Nc1cc(-c2cccc(O)c2)cn2c(-c3cnn(C)c3)cnc12,-1.0,13.5,61.5*,36.2*
SMILES,OTUD3 inh,USP28 inh,USP17 block,USP30 block
CN1C(=O)CCc2cc(NC(=O)c3cc4ccccc4[nH]3)ccc21,-31.7,-31.7,33.2*,-87.9
COc1ccc(NC(=O)c2cnn(-c3ccc(F)cc3)c2C)cc1,-0.2,18.0,18.8,-14.7
CCCN1CCN(C(=O)C2CCCN(S(=O)(=O)N3CCCCCC3)C2)CC1 (centres undefined),10.9,5.9,10.1,16.5
Cc1cccc(CC(=O)N2CCN=C2SCc2ccccc2)c1,8.1,16.5,6.8,19.2
COc1ccc(CNC(=O)Cn2cnc3c(c(C)c(C)n3-c3ccccc3)c2=O)cc1,5.2,19.2,29.8,35.6*
O=C(Nc1ccc2c(c1)OCCO2)c1cc(CN2CCCC2)on1,-9.0,63.3*,-7.5,-24.3
CC(=O)N(O)CCC[C@@H]1NC(=O)[C@H](CCCN(O)C(C)=O)NC1=O,9.1,18.7,36.4*,-11.4
O=C(CSc1ccc2nnc(-c3ccncc3)n2n1)Nc1cccc(C(F)(F)F)c1,-4.1,-0.6,47.3*,-10.6
COc1ccccc1NC(=O)C1CCCN(c2cnc3nccnc3c2)C1 (centres undefined),-89.4,-110.3,-138.6,-382.7
CCc1cccc2c(C(=O)COC(=O)C(NC(=O)c3cccc(S(=O)(=O)N4CCOCC4)c3)C(C)C)c[nH]c12 (centres undefined),0.3,1.2,10.0,-28.1
Cc1cccc(NC(=O)Cn2c(-c3cnccn3)nc(C)c(C)c2=O)c1C,-0.9,-0.5,37.5*,75.9*
O=c1ccc(-c2nnc3c4ccccc4c(Cc4ccccc4)nn23)n[nH]1,7.0,9.7,2.7,0.2
COc1ccccc1NC(=O)NC1CCN(c2ccc(F)cc2)C1=O (centres undefined),7.6,0.1,8.5,-39.3
O=C(COc1ccc(N2CC(C(=O)NCc3ccc4c(c3)OCO4)CC2=O)cc1)Nc1ccc(F)cc1 (centres undefined),4.1,7.6,57.4*,56.6*
COc1ccc(CNC(=O)CN2CCN(Cc3ccccc3C)C2=O)cc1,6.9,15.0,7.4,27.4
CN1[C@@H](CCC(=O)N2CCN(c3ccccn3)CC2)CNC(=O)[C@@H]2[C@H]1CCN2C1CCOCC1,14.5,36.2*,-32.6,43.7*
COc1ccc(NC(=O)c2cccc(C#N)c2)cc1S(=O)(=O)Nc1ccccc1Cl,-9.0,-5.9,-0.1,-4.4
Cc1ccccc1NC(=O)c1nc(-c2cn(Cc3ccc(F)cc3)nn2)no1,13.9,12.0,78.5*,9.1
Cc1nc2ccccc2c(=O)n1Cc1ccc(-c2ccccc2)cc1,1.2,-10.7,51.4*,-1.9
COc1cccc(NC(=O)Cn2c(=O)cc(-c3ccccc3)c3c(C)nn(-c4ccccc4)c32)c1,16.2,1.5,12.7,11.2
CC(C)COc1ccc(C(=O)N2CCN(Cc3cc(=O)n4ccsc4n3)CC2)cc1,-11.3,-10.2,x,-4.7
O=C(CC1C=CCC1)N1CCC(c2ccc(Nc3ccc(F)cn3)cn2)CC1 (centres undefined),-16.9,-7.4,32.2*,-49.6
COc1ccc(NC(=O)c2nnn(-c3ccc(F)cc3)c2C)cc1,5.1,18.4,48.0*,2.3
Cc1ccc(NC(=O)Nc2ccc(C)n(CC(=O)Nc3ccc(C)cc3C)c2=O)cc1,74.4*,53.1*,78.7*,73.5*
NC(=O)c1ccc(NC(=O)c2cnn(Cc3ccccc3)c2)cc1,6.8,8.4,37.8*,15.4
SMILES,OTUD3 inh,USP28 inh,USP17 block,USP30 block
CCN(Cc1ccccc1)c1nc2ccccc2nc1NS(=O)(=O)c1cc([N+](=O)[O-])ccc1C,15.6,19.6,34.0*,28.8
COc1ccc(CC(=O)Nc2ccc3c(c2)Sc2ncccc2C(=O)N3C)cc1,-1.2,0.0,-20.5,-25.0
Cc1c(O)cc(O)cc1O,47.7*,-3.5,54.4*,-167.2
Cc1cccc(C(=O)NC2CCCN(c3cc(-c4ccncc4)[nH]n3)C2)c1 (centres undefined),6.9,4.6,-23.8,2.6
CC(=O)Nc1ccc(-n2cnc(C(=O)NC3CCCC3)c2)nc1,1.9,1.0,-7.1,-1.2
O=C(CSc1cn(CC(=O)N2CCCCC2)c2ccccc12)Nc1ccc(Cl)cc1,15.1,6.5,37.5*,27.0

# Source: PubChem BioAssay
